This is part of a sample that, as a whole, favours compounds with a hit. Of some 79,000 tested, about 15% had one in any assay. Unmarked numbers belong to inactive results. Active and inactive are the calls of the source. No stated cut-off is given here; in the data, active means growth inhibition above about 70%; inactive means the rest. Where a SMILES comes first, the peptide text is derived from it. [ ]: non-standard residue; d: D form. The star is where a group is joined. ξ: configuration not given here. dThr(3ξ) = CC(O)[C@@H](N)C(=O)O; dNMeL = CN[C@H](CC(C)C)C(=O)O; OBn = c1ccc(CO*)cc1; ξLac = CC(O)C(=O)O
Tests used:
[1] = NCI Yeast Anticancer Drug Screen. Data for the rad50 strain (AID 155);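 further: 0% = growth of vehicle-only cultures of the same strain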; conditions: S. cerevisiae rad50 strain growth inhibition; at 50.0 µM; stronger effect = higher value
Outline: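 Readout: growth inhibition relative to vehicle-treated cultures. Compound exposure was carried out in a genetically defined yeast strain deficient in DNA damage repair.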

[2] = NCI Yeast Anticancer Drug Screen. Data for the mec2-1 strain (AID 157); conditions: S. cerevisiae mec2-1 strain, at 50.0 µM, stronger effect = higher value
Outline: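 Yeast mec2-1 mutant treated with compound. Readout: growth inhibition vs vehicle controls.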

[3] = NCI Yeast Anticancer Drug Screen. Data for the sgs1 mgt1 strain (AID 161);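 further: 0% = growth of cultures given vehicle only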; conditions: S. cerevisiae sgs1 mgt1 strain, at 50.0 µM, stronger effect = higher value
Outline: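 Mutant yeast exposed to compound; growth scored against vehicle-only wells.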

[4] = NCI Yeast Anticancer Drug Screen. Data for the cln2 rad14 strain (AID 165);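 further: 0% = growth equal to vehicle treated cultures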; conditions: S. cerevisiae cln2 rad14 strain, at 50.0 µM, stronger effect = higher value
Outline: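 cln2 rad14 yeast strain; compound exposure; growth inhibition read vs vehicle controls.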

[5] = NCI Yeast Anticancer Drug Screen. Data for the bub3 strain (AID 167); conditions: S. cerevisiae bub3 mutant strain, at 50.0 µM, stronger effect = higher value
Outline: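 Readout: yeast growth inhibition, expressed relative to vehicle-only wells. The test organism is a mutant strain from a panel with lesions in DNA repair or checkpoint genes.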

[6] = NCI Yeast Anticancer Drug Screen. Data for the mlh1 rad18 strain (AID 175); conditions: S. cerevisiae mlh1 rad18 strain growth inhibition; at 50.0 µM; stronger effect = higher value
Outline: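 Yeast w/ defined DNA-repair lesions; compound exposure; growth vs vehicle controls → % inhibition.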

SMILES: COc1ccccc1NC(=O)C1=C(C)NC(C)=C(C(=O)Nc2ccccc2OC)C1c1ccc(C(C)C)cc1
- growth inhibition [1]: 18.2%
- growth inhibition [2]: 3.35%
- growth inhibition [3]: 11.8%
- growth inhibition [4]: 29.6%
- growth inhibition [5]: -11.8%
- growth inhibition [6]: 33.8%

SMILES: COC(=O)c1ccc(C(=O)OC)c2nn3c(N)nnc3nc12
- growth inhibition [1]: 8.85%
- growth inhibition [2]: 15%
- growth inhibition [3]: 7.55%
- growth inhibition [4]: -12.4%
- growth inhibition [5]: 9.15%
- growth inhibition [6]: 2.9%

SMILES: N#Cc1c(O)c(N=Nc2ccccc2F)c(=O)n2c1[nH]c1ccccc12
- growth inhibition [1]: -24.4%
- growth inhibition [2]: -15.7%
- growth inhibition [3]: -10.4%
- growth inhibition [4]: 4.1%
- growth inhibition [5]: -6.85%
- growth inhibition [6]: -47.8%

SMILES: CCCNC(=O)Nc1ccc(Nc2ccccc2)cc1
- growth inhibition [1]: 5.9%
- growth inhibition [2]: 2.5%
- growth inhibition [3]: -0.5%
- growth inhibition [4]: 4.4%
- growth inhibition [5]: 18.2%
- growth inhibition [6]: 2%

SMILES: COC(=O)CCC(=O)Nc1ccc(Cl)cc1C
- growth inhibition [1]: -22.8%
- growth inhibition [2]: -9.45%
- growth inhibition [3]: -19.9%
- growth inhibition [4]: -6.5%
- growth inhibition [5]: -60%
- growth inhibition [6]: -21.2%

SMILES: Cc1cc(NS(=O)(=O)c2ccc(N=[N+]([O-])c3ccc(S(=O)(=O)Nc4cc(C)on4)cc3)cc2)no1
- growth inhibition [1]: 10.8%
- growth inhibition [2]: -30.1%
- growth inhibition [3]: -6%
- growth inhibition [4]: 4.7%
- growth inhibition [5]: -13.2%
- growth inhibition [6]: -19.6%

SMILES: CC(C#N)OCCO (centres undefined)
- growth inhibition [1]: 9.3%
- growth inhibition [2]: -2.3%
- growth inhibition [3]: 7.85%
- growth inhibition [4]: -1.85%
- growth inhibition [5]: -6.7%
- growth inhibition [6]: 5.15%

SMILES: CSc1cc(Cl)c(C)cc1S(=O)(=O)NC(=O)NNc1ccc(Cl)cc1
- growth inhibition [1]: 23.9%
- growth inhibition [2]: 11.2%
- growth inhibition [3]: 10.6%
- growth inhibition [4]: 7.55%
- growth inhibition [5]: -3.75%
- growth inhibition [6]: 51.6%

SMILES: CC1C=C(OC(=O)c2ccccc2)C(=O)C(n2cc(F)c(=O)n(C(=O)c3ccccc3)c2=O)O1 (centres undefined)
- growth inhibition [1]: 43.2%
- growth inhibition [2]: 47.3%
- growth inhibition [3]: 68.7%
- growth inhibition [4]: 0.1%
- growth inhibition [5]: -1.25%
- growth inhibition [6]: 15.6%

SMILES: O=C(NCCNCCCNC(=O)c1cc(-c2ccccc2)nc2ccccc12)c1cccc(OCc2ccccc2)c1OCc1ccccc1
- growth inhibition [1]: 86.3% (active)
- growth inhibition [2]: 90.9% (active)
- growth inhibition [3]: 90.3% (active)
- growth inhibition [4]: 87.5% (active)
- growth inhibition [5]: 89.2% (active)
- growth inhibition [6]: 85.8% (active)

SMILES: NC(Cc1ccc(CP(=O)(O)O)cc1)C(=O)O (centres undefined)
- growth inhibition [1]: -44.8%
- growth inhibition [2]: -61.3%
- growth inhibition [3]: -55.1%
- growth inhibition [4]: -20%
- growth inhibition [5]: -27.5%
- growth inhibition [6]: -70.3%

SMILES: CCOC(=O)c1cn(CC)c2cc3c(cc2c1=O)SCS3
- growth inhibition [1]: -37.3%
- growth inhibition [2]: -18.9%
- growth inhibition [3]: -16.6%
- growth inhibition [4]: 29.9%
- growth inhibition [5]: 19.4%
- growth inhibition [6]: 41%

SMILES: O=c1cc(-c2ccccc2F)[nH]c2ccc(N3CCCC3)cc12
- growth inhibition [1]: 13.6%
- growth inhibition [2]: 6.2%
- growth inhibition [3]: 25.5%
- growth inhibition [4]: 0.65%
- growth inhibition [5]: 22.3%
- growth inhibition [6]: 23.6%

SMILES: N#CC1(CCCI)CCCC1
- growth inhibition [1]: 9.3%
- growth inhibition [2]: 7.05%
- growth inhibition [3]: 7.95%
- growth inhibition [4]: -7.45%
- growth inhibition [5]: -2.3%
- growth inhibition [6]: 6.1%

SMILES: O=C(O)C(CO)(c1ccccc1)c1ccccc1
- growth inhibition [1]: -3.2%
- growth inhibition [2]: -3.9%
- growth inhibition [3]: -8.25%
- growth inhibition [4]: -1.65%
- growth inhibition [5]: -1.55%
- growth inhibition [6]: -0.15%

SMILES: Nc1c(Br)cc2c(c1Br)C(=O)c1ccccc1-2
- growth inhibition [1]: 3.95%
- growth inhibition [2]: 8.8%
- growth inhibition [3]: 23.6%
- growth inhibition [4]: 8.8%
- growth inhibition [5]: 15.2%
- growth inhibition [6]: -0.05%

SMILES: CC(=O)OC(C)[C@@H](NC(=O)[C@@H](CC(C)C)N(C)C(=O)[C@@H]1CCCN1C(=O)C(C)O)C(=O)OCc1ccccc1 (some centres undefined) (H-[ξLac]P[dNMeL][dThr(3ξ)](Ac)-OBn)
- growth inhibition [1]: 8.75%
- growth inhibition [2]: 24.4%
- growth inhibition [3]: -16.8%
- growth inhibition [4]: 8.2%
- growth inhibition [5]: -30.4%
- growth inhibition [6]: -37.3%

SMILES: CSc1ccc(NC(=O)Nc2ccc(Cl)cc2[N+](=O)[O-])cc1
- growth inhibition [1]: -4.55%
- growth inhibition [2]: 40.5%
- growth inhibition [3]: 13.6%
- growth inhibition [4]: -6.05%
- growth inhibition [5]: 17.9%
- growth inhibition [6]: 20.3%

SMILES: CCN(CC)c1ccc2c(c1)Oc1cc(N(CC)CC)ccc1C2c1ccccc1C(=O)O
- growth inhibition [1]: -10.2%
- growth inhibition [2]: -32.6%
- growth inhibition [3]: -1.5%
- growth inhibition [4]: 13.8%
- growth inhibition [5]: 3.6%
- growth inhibition [6]: -3.45%

SMILES: Cc1cn(C2CC(O)C(CO)O2)c(=O)nc1N1CCCC1 (centres undefined)
- growth inhibition [1]: -4.2%
- growth inhibition [2]: -7.4%
- growth inhibition [3]: -12.9%
- growth inhibition [4]: -8.55%
- growth inhibition [5]: -0.4%
- growth inhibition [6]: 0.55%

SMILES: Cc1ccc(S(=O)(=O)OI(O)CC(F)(F)F)cc1
- growth inhibition [1]: -39.1%
- growth inhibition [2]: 15.5%
- growth inhibition [3]: -2.5%
- growth inhibition [4]: -2.05%
- growth inhibition [5]: 6.5%
- growth inhibition [6]: 25.9%

SMILES: COc1cccc2cc(-n3nnc4ccccc43)c(=O)oc12
- growth inhibition [1]: -8.6%
- growth inhibition [2]: 18.1%
- growth inhibition [3]: 4.6%
- growth inhibition [4]: 7.6%
- growth inhibition [5]: 25.8%
- growth inhibition [6]: 9.85%

SMILES: CCCCCCCCCCCC(=O)O (tested in a mixture with another compound)
- growth inhibition [1]: -15.7%
- growth inhibition [2]: 7.5%
- growth inhibition [3]: -41.6%
- growth inhibition [4]: -39.9%
- growth inhibition [5]: -32.6%
- growth inhibition [6]: -13.5%

SMILES: O=[N+]([O-])c1ccc(N=C/C=C\Nc2ccc([N+](=O)[O-])cc2)cc1
- growth inhibition [1]: 6.8%
- growth inhibition [2]: 14.8%
- growth inhibition [3]: 11.2%
- growth inhibition [4]: -13.4%
- growth inhibition [5]: 6.85%
- growth inhibition [6]: 14.8%

SMILES: N#Cc1ccc(S(=O)(=O)c2ccc(C#N)cc2)cc1
- growth inhibition [1]: 1%
- growth inhibition [2]: -17.6%
- growth inhibition [3]: 11.3%
- growth inhibition [4]: 24.4%
- growth inhibition [5]: 12%
- growth inhibition [6]: -19.4%

SMILES: CC(O)C(NC(=O)c1cnc(OCc2ccccc2)nc1N)C(=O)O (centres undefined)
- growth inhibition [1]: 3.65%
- growth inhibition [2]: -15.7%
- growth inhibition [3]: -11%
- growth inhibition [4]: 0.85%
- growth inhibition [5]: -9.8%
- growth inhibition [6]: -3.35%

SMILES: C#CCn1cc(F)c(=O)n(CC#C)c1=O
- growth inhibition [1]: -50.2%
- growth inhibition [2]: -30.8%
- growth inhibition [3]: -4.55%
- growth inhibition [4]: -33.9%
- growth inhibition [5]: -0.05%
- growth inhibition [6]: -2.05%

SMILES: O=C(O)/C=C/C(=O)N(c1ccccc1)N(C(=O)/C=C/C(=O)O)c1ccccc1
- growth inhibition [1]: 5.9%
- growth inhibition [2]: -9.05%
- growth inhibition [3]: 5.15%
- growth inhibition [4]: 5.65%
- growth inhibition [5]: 5.55%
- growth inhibition [6]: 17.5%

SMILES: CC(=O)Nc1cc(F)c(N)c(F)c1
- growth inhibition [1]: -10.9%
- growth inhibition [2]: -4.3%
- growth inhibition [3]: -13.3%
- growth inhibition [4]: -5.25%
- growth inhibition [5]: 0.05%
- growth inhibition [6]: -3.8%

SMILES: Clc1ccc(-c2nc(CSc3ccccn3)cs2)cc1
- growth inhibition [1]: 13.7%
- growth inhibition [2]: -12.4%
- growth inhibition [3]: 49.5%
- growth inhibition [4]: -22.2%
- growth inhibition [5]: 28.9%
- growth inhibition [6]: -6.8%

SMILES: CC(C)=CC1C(CO)C1(C)C (centres undefined)
- growth inhibition [1]: -7.8%
- growth inhibition [2]: -17.2%
- growth inhibition [3]: 23.8%
- growth inhibition [4]: -16.6%
- growth inhibition [5]: -6.25%
- growth inhibition [6]: -16.9%

SMILES: NCC1CC1
- growth inhibition [1]: 19.1%
- growth inhibition [2]: -2.25%
- growth inhibition [3]: 9.75%
- growth inhibition [4]: 8.65%
- growth inhibition [5]: -11.8%
- growth inhibition [6]: 14.7%

SMILES: O=c1[nH]c2nc(Cl)nc(Cl)c2[nH]1
- growth inhibition [1]: 28.4%
- growth inhibition [2]: 5.55%
- growth inhibition [3]: 11.4%
- growth inhibition [4]: 12.1%
- growth inhibition [5]: 8.3%
- growth inhibition [6]: 45%

SMILES: CC1OC(n2cc(F)c(=O)[nH]c2=O)CCC1O (centres undefined)
- growth inhibition [1]: 7%
- growth inhibition [2]: 10.2%
- growth inhibition [3]: 33.2%
- growth inhibition [4]: -10.1%
- growth inhibition [5]: -29.2%
- growth inhibition [6]: -60.5%

SMILES: CC(C)c1cc(C(C)C)c(B(c2ccccc2)c2ccccc2)c(C(C)C)c1B(c1ccccc1)c1ccccc1
- growth inhibition [1]: -13.7%
- growth inhibition [2]: 4.8%
- growth inhibition [3]: 18.4%
- growth inhibition [4]: 6.3%
- growth inhibition [5]: 6.35%
- growth inhibition [6]: 13.9%

SMILES: CCOC(=O)C(Cc1cc(N)c(O)c(N)c1)NC(C)=O (centres undefined)
- growth inhibition [1]: 1.95%
- growth inhibition [2]: -4.95%
- growth inhibition [3]: -1.5%
- growth inhibition [4]: 6.8%
- growth inhibition [5]: -1.45%
- growth inhibition [6]: -0.85%

SMILES: Oc1ccccc1C=Nc1ccc2c(ccc3c4ccccc4ccc23)c1
- growth inhibition [1]: 51.8%
- growth inhibition [2]: 39.8%
- growth inhibition [3]: 28%
- growth inhibition [4]: -6.65%
- growth inhibition [5]: 48.1%
- growth inhibition [6]: 39.8%

SMILES: CC(Nc1cnccn1)Nc1cnccn1
- growth inhibition [1]: -3.1%
- growth inhibition [2]: -3.55%
- growth inhibition [3]: -0.4%
- growth inhibition [4]: -23.4%
- growth inhibition [5]: -5.2%
- growth inhibition [6]: 1.05%

SMILES: N#Cc1ccc([N+](=O)[O-])n1CCO
- growth inhibition [1]: 9.7%
- growth inhibition [2]: 8.7%
- growth inhibition [3]: 35%
- growth inhibition [4]: -0.05%
- growth inhibition [5]: 15.6%
- growth inhibition [6]: 19.3%

Source: PubChem BioAssay (NCI)
